Pf Dd2 growth: qHTS Primary assay for Inhibitors of Plasmodium falciparum Dd2 growth in vitro; Potency, µM (series often up to 28.9 µM), without a hit: at the highest dose activity, negative = inhibition, hits mostly inhibitors; P. falciparum Dd2 growth, SYBR Green, 72 h; hit rate 4.3% among 120,000; active means well fitted inhibition curve with a large enough effect;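 further: plate controls were DMSO vehicle for no effect and reference drug for full effect; nearly all actives have a fitted effect of over 65% in size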
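Infected erythrocytes (Dd2, 0.3% parasitemia, 2.5% hematocrit final) are added to compound in RPMI-1640/Albumax II medium, grown 72 h at 37C in low oxygen, then lysed with saponin/Triton-X containing SYBR Green and read by fluorescence.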
The depositor's hits bear a star; i = inactive; ! = not confirmed by another sample; [ ] = dose if it differs, or a comment. This is one part of a sample in which hits are shown more often than they occur. Potency means the concentration at half of the fitted maximal effect.

SMILES	Pf Dd2 growth
Cc1ccccc1NC(=O)N1CCC(CCNC(=O)c2ccccc2)CC1	-4%
Cc1ccc(NC(=O)C2(Cc3cccnc3)CCCCC(=O)N2)cc1 (configuration not stated)	-15%
CCOc1ccccc1NC(=O)NCCc1ncc(C)n1CCOC	-8%
Fc1ccccc1-c1noc(NCCc2ccc(Cl)cc2)n1	i
CCOC(=O)c1cc(S(=O)(=O)NCc2ccc(F)cc2)[nH]n1	i
O=C1Nc2ccccc2CC12CCCCN2Cc1ccc(OC(F)(F)F)cc1 (configuration not stated)	i
CCc1ccc(CN(Cc2cn[nH]c2-c2ccc(OC)cc2)C(=O)Nc2cc(Cl)ccc2OC)cc1	13µM*
CN1CCCC2(Cc3ccccc3CN(C(=O)c3ccccc3)C2)C1 (configuration not stated)	-15%
Cc1ccc(NC(=O)C2CCN(S(=O)(=O)c3ccc4[nH]c5c(c4c3)CCCCC5)CC2)cc1	11µM*
O=C1NCCOCCN(S(=O)(=O)c2ccc3c(c2)CCC3)[C@@H]2CCCC[C@H]12	i
COc1ccc(CNC(=O)CCn2ccn3nc4c(c3c2=O)CCCC4)cc1	-30%
Cc1ccc(C)c(Nc2nn3c(=O)c4ccc(C(=O)NCCc5ccccc5)cc4nc3s2)c1	6%
O=C1NCc2ccccc2CC12CCCN2Cc1cc(O)cc(O)c1 (configuration not stated)	4%
CCc1ccc(S(=O)(=O)c2c(C(=O)c3ccc(C)c(C)c3)cnc3ccccc23)cc1	4µM*
O=C(c1cccc(-c2ncc[nH]2)c1)N1CCCC(O)(CN2CCCC2)C1 (configuration not stated)	10%
CCCCNc1cc(N2CCN(C3CCCCC3)CC2)c2noc3c2c1C(=O)c1ccccc1-3	2.5µM*
NC1CC(c2nnc(COc3ccc4c(c3)CCNCC4)n2C2CC2)C1 (configuration not stated)	10µM*!
Cc1nccc(N2CCN(C(=O)N3CCOCC3)CC(C(=O)O)C2)n1 (configuration not stated)	0%
Cc1ccc(-c2cn3c(n2)N(C(=O)c2cnn4cccnc24)CCC3)cc1	-6%
CC(=O)c1ccc(N2CCN(c3ncnc4c3cnn4C)CC2)cc1	i
CCn1nc(C)cc1S(=O)(=O)N[C@@H]1COCC[C@@H]1OCc1ccccc1	-7%
COc1cccc(C(=O)N2CCC(N3C[C@H](O)C[C@H]3C(=O)N3CCN(C(C)C)CC3)CC2)c1	5%
CNC(=O)c1ccc(CNc2cc(C3CC(O)C3)nc(N)n2)o1 (configuration not stated)	-8%
CN1CCC(C(=O)N2Cc3ccccc3CC3(CCN(Cc4ccccn4)C3)C2)CC1 (configuration not stated)	-21%
Cc1ccc(CN2CCN(C3CCN(Cc4ccccn4)CC3)CC2CCO)o1 (configuration not stated)	-7%
SMILES	Pf Dd2 growth
Cc1cccc(N2CCN(C(=O)C3CCCN(S(C)(=O)=O)CCC(=O)NCC3)CC2)c1 (configuration not stated)	17%
COc1ccc(NC(=O)Cn2cc(C(=O)c3ccccc3)c(=O)c3cc(OC)ccc32)c(OC)c1	3%
CSc1ccc(NC(=O)c2cc3c(s2)CN(C2CC2)C3)cc1	10µM*
Cc1nn(C)c(C)c1S(=O)(=O)N(CC(=O)NCCc1ccc(Cl)cc1)c1ccc(C(C)C)cc1	11µM*
O=C(NCc1cccnc1)c1nc(-c2ccccc2)c2ccccn12	10µM*
COc1ccc(CNC(=O)CC2CCOCC2)cc1	20%
CC(C)C1=NOC2(CCCN([S+](=O)([O-])c3cccs3)C2)C1 (configuration not stated)	16%
O=C(NCCCn1ccnc1)c1ccc(C2CCCNC2)cc1 (configuration not stated)	12%
O=C1NC2(CCN(Cc3ccccc3)C2)Oc2ccccc21 (configuration not stated)	i
CC(C)(C)C(=O)N1CC[C@@H](CC(=O)O)[C@@H](CCN2CCOCC2)C1	-17%[44.1 µM]
OC(c1nc(Nc2cccc(F)c2)n[nH]1)C1CC1 (configuration not stated)	37%[44.1 µM]
C#CCNC(=O)CC[C@H]1CNC(=O)[C@@H]2[C@@H](CCN2Cc2ccc(S(C)(=O)=O)cc2)N1C	3%
O=C(Nc1cccc(C(F)(F)F)c1)c1cc2nc(-c3ccco3)cc(C(F)(F)Cl)n2n1	15%
COCC(=O)N1CCC(CCOc2ccc(C)cc2)C1 (configuration not stated)	43%
COc1ccc(-c2cc(C(=O)Oc3cccc(C)c3)c3cc(C)ccc3n2)cc1	43%
OC1CC([C@@H](Cc2ccccn2)NC2CCN(Cc3ccco3)CC2)C1 (some centres not stated)	-2%
CCN(CC)C(CNc1ncncn1)c1ccco1 (configuration not stated)	-5%
COCCn1cc(CN2CCN(Cc3ccccc3F)CC2)ccc1=O	22%
Cc1cccc(NC(=O)C2CC(=O)N(c3n[nH]c4cc(Br)ccc34)C2)c1C (configuration not stated)	17%
COc1cc(=O)n2c(c1C(=O)Nc1cccc(C)c1C)CCCC2	27%
Cc1ccccc1Cn1c2ccccc2c2cnn(CC(=O)N3CCC(C)CC3)c(=O)c21	i
COC1CCC12CCN(Cc1ccccc1C#N)CC2 (configuration not stated)	-10%
CCn1nc(CNC(=O)C(c2cccnc2)N2CCOCC2)c2ccccc21 (configuration not stated)	-3%
Cc1ccccc1-c1nc(C2CC(=O)N(C3CCCCC3)C2)no1 (configuration not stated)	27%
COCCN1CCC(N2CCN(C(=O)c3ccc(C)cc3)CC2)C1=O (configuration not stated)	14%
SMILES	Pf Dd2 growth
COc1ccc(C(=O)N2CCC(C(NC(=O)c3ccccc3C)C(=O)NC(C)C(C)C)CC2)cc1 (configuration not stated)	i
COc1ccc(Cl)cc1NC(=O)Cn1c(N2CCN(c3ccccc3)CC2)nc(C)cc1=O	7.9µM*
Cn1ccc2c(C(=O)NCc3cccnc3)nc(-c3cncnc3)cc21	25%[44.1 µM]
COCC1CN(C)CC12CCN(Cc1cc(Br)ccc1F)CC2 (configuration not stated)	3.5µM*
O=C(Nc1cnc(-c2ccc(Cl)cc2)nc1)c1ccccc1Cl	i
CN(CC[C@H]1CN(C(=O)NC2CCCCC2)CC[C@H]1CC(=O)O)c1ccccc1	i
O=C(NC1CC1)[C@@H]1C[C@H](Oc2ccccc2)CN1C(=O)c1ccc2ncccc2c1	-1%
CCn1c2ccccc2c2nnc(SCC(=O)Nc3ccccc3OC)nc21	12%
O=C(c1ccc2c(c1)N(Cc1ccc(Cl)cc1)C(=O)c1ccccc1S2(=O)=O)N1CCN(Cc2ccccc2)CC1	i
COc1ccc(CNC(=O)C(=O)Nc2cccc(C)c2C)cc1	29%
COc1ccc(OCc2nc(C3CN(C(=O)Cc4c[nH]c5ccccc45)C3)no2)cc1	-21%
CC(=O)N1CC2(CCN(Cc3ccccn3)CC2)Cc2ccccc21	-12%
Cc1ccc(-c2nnc(Nc3ccc(O)cc3)c3ccccc23)cc1S(=O)(=O)N1CCCCC1	10µM*
